Results on 14 molecules are retold here after article PMC12136788.

T1: UNK ZnF1-3 (human, UniProt Q9C0B0 31-174)
T1 sequence: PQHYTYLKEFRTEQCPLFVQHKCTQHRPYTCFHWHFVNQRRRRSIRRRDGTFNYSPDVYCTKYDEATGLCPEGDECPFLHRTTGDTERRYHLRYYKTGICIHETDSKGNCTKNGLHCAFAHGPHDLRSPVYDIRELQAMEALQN

B1: chr12:39756943:39756944:-_ENSG00000139116_ENST00000544797|hu_mus|hu_hu_hu_mus_False|28_58 (ssRNA)
RNA: GGGAGUUCUACAGUCCGACGAUCGGUUUGGCUGUUACCCCCAAGGGAAUCCUGCAAGAGUCUUGUCAGCUUAGAGUCUCUAUAGGGGACAUGGGUGGCUCUCUUGCUCUUGUCUCCCAAGGCGCUGAUUACAUUCCCAAGAGCCAACAGAGGAUUGAGCAUCA
B2: chr8:95500983:95500984:-_ENSG00000164944_ENST00000437199|hu_hu|hu_hu_hu_mus_True|8_88 (ssRNA)
RNA: GGGAGUUCUACAGUCCGACGAUCAGAACACAUCUAUCGAGUAAAGGGAGCGUACAUACGGCCUCUACCACUGCCUCCACUAACAAACUUUCCUCUCGAGCCUCCACUGCCGCUAUUUGUACUAGCCCCAGGAAGGUCCAGGCCCAACAGAGGAUUGAGCAUCA
B3: chr17:90989275:90989276:-_ENSMUSG00000024109_ENSMUST00000160844|mus_mus|motif|central (ssRNA)
RNA: GGGAGUUCUACAGUCCGACGAUCAGAUGUUGUCUUGAAUUGGAAAAAUAGAUGCAUAGAGGUGUAGGCUUGCAAUGUAGCGGAGGCAACAUAGCUCGAUUUGGUCUUGAAGGUGACAGGAUCUGCGAUGAUGUUCCUGAAUCCCAACAGAGGAUUGAGCAUCA
B4: chrX:103214973:103214974:+_ENSMUSG00000031231_ENSMUST00000033582|mus_hu|FALSE|FALSE (ssRNA)
RNA: GGGAGUUCUACAGUCCGACGAUCAACAAUACAGAAAGUGGCUCCACUAGCUAAUACAGCAUUACCGUAUUUGUCAUGAAAAUCAGGUGUACGUUUCUGGUGGCUCUGCCUUGCCAUUGUUUGCUGAAUGCUUCGAACUUGGAGCAACAGAGGAUUGAGCAUCA
B5: chr2:35989780:35989781:-_ENSMUSG00000026889_ENSMUST00000028251|mus_hu|FALSE|FALSE (ssRNA)
RNA: GGGAGUUCUACAGUCCGACGAUCGCAUUCUCCAGGGGAAGAGUUUUGGUUUCUGCUUCCAUCAAUGUCUAUGAAAUACUCGUGGCCUCGGCGUGGUGCUCUCAGCUCAUGCCCGGAAACCAGGUCCCGACGCCGCGGUCAGACCAACAGAGGAUUGAGCAUCA
B6: 37444673_37445709_2339_CDS_ENSMUSG00000026113_ENSMUST00000027287|mouse|control|control (ssRNA)
RNA: GGGAGUUCUACAGUCCGACGAUCGUAGAGCUGCCGCAGGAAGCCACCGUCGUGCAGGCAGUUCCUCAGCUUGAUGAUAAAGCCACAGAUGAGGGCUGUCAGGGUUUGGCAGAAGACGACGUCACGGCGAUACUGCAGGCUGAGCAACAGAGGAUUGAGCAUCA
B7: chr5:106037793:106037794:+_ENSMUSG00000054720_ENSMUST00000067924|mus_mus|FALSE|FALSE (ssRNA)
RNA: GGGAGUUCUACAGUCCGACGAUCUGUUGUCUUGUGUGGAAAAGGAAAAAAAAAUAAUAUAGGAAAGGCAUUAGGACUACCUAAUUCUUUAUAUUGUAUUUGGUAGAAGCAUGUUUCAGUCAUACUCUGAUGAAAAAUAAGUUACAACAGAGGAUUGAGCAUCA
B8: chr14:46222469:46222470:-_ENSMUSG00000037697_ENSMUST00000051310|mus_hu|FALSE|FALSE (ssRNA)
RNA: GGGAGUUCUACAGUCCGACGAUCAUUCUCUGAAACUGAGGUAGGUUCUUUAGCUGGGUUGAGAAAGCUUGGCUUCAUAUGUUCAUAAGGUAAAGGAUUUGAAGUAUUGUACCAGUGGAUCUGGACAGGUGAAAUGUUGCUGUACAACAGAGGAUUGAGCAUCA
B9: chr21:32491406:32491407:-_ENSG00000156299_ENST00000286827|hu_hu|motif|central (ssRNA)
RNA: GGGAGUUCUACAGUCCGACGAUCCAUAGUAUUUUAAACCCUUCUUAGGAAGUGGACAUUGUGACAUGGGAAAAGAAAAAGCGGUAAACCUUUUUUUAAAAAAAAAAAAAAAAUUGAAAGUGCUAUAACUUGUUUUUCUUCUUACAACAGAGGAUUGAGCAUCA
B10: chr11:9308113:9308114:-_ENSG00000166471_ENST00000528080|hu_hu|motif|central (ssRNA)
RNA: GGGAGUUCUACAGUCCGACGAUCAUUAGGCAGAAAUGGUGUUAUUCUCAAAAAUAUAAUGUAGUUAAUGAGAUGUUCUCGGUGACGUUCAACCUGCUGUGACCAUUUUACUGCUUUCUCUGUUAGGUAUUUGUAUACAACUGGCAACAGAGGAUUGAGCAUCA
B11: chr5:106037793:106037794:+_ENSMUSG00000054720_ENSMUST00000067924|mus_hu|motif|central (ssRNA)
RNA: GGGAGUUCUACAGUCCGACGAUCCUUUGUGUACAUUUUGUGUGAAAAGGAAAAAAAAAUAGGAAAGGCAUUAAGACGGCCGGAUUAUUUAUACUGUAUUUGGUAGAAGCGUGUUUCAGUCAAACUUUAACGAAAAAUAAGUUACAACAGAGGAUUGAGCAUCA
B12: 57185256_57189016_303_CDS_ENSG00000146143_ENST00000607273|human|control|control (ssRNA)
RNA: GGGAGUUCUACAGUCCGACGAUCUUCAUCUUCUAAGUUUUCUCUGUAGGAAAACUUGAGCUUCCGAAGCUCACUCUCCAACUUACUCUGGUAUUGUUCAGUUCCUUUCACAUAGCUCACUCCAAGAUUUUCAACUGAUUUUAACAACAGAGGAUUGAGCAUCA
B13: chrX:119742084:119742085:+_ENSG00000232119_ENST00000371317|hu_hu|FALSE|FALSE (ssRNA)
RNA: GGGAGUUCUACAGUCCGACGAUCAAAAGGAUAUUUGUGAAGUAAUCUUAGGGUUGGAUAAAAAGGCCCUUCUCUUUGUCUAAAAAAGAGUAAUUCUCCAUUUACUGUAAGGAUUUCUAUAUGUUCAUGGCAUCGGACUAUUUUCAACAGAGGAUUGAGCAUCA
B14: chr5:106037793:106037794:+_ENSMUSG00000054720_ENSMUST00000067924|mus_mus|motif|central (ssRNA)
RNA: B7 RNA with U77G, A78G, U81G, A82G

Substitutions are numbered along the chain they refer to. Whole data set: some 24,000 sequences, median “enrichment r” near 0.99, cut for the highest 2% near 3.7. What follows is part of a selection rich in the highest values, with near analogues and random picks from the rest.

The target of the assay is T1, UNK ZnF1-3. The assay can be described thus: nsRBNS (natural sequence RNA bind-n-seq); RBNS binding buffer (assumed for nsRBNS): 25 mM Tris pH 7.5, 150 mM KCl, 3 mM MgCl2, 0.01% Triton X-100, 500 ug/ml BSA, 20 U/ml SUPERase-In, 4 C; UNK is unkempt and MSI1 is Musashi-1; names of the RNAs are library labels; protein concentration not given here; high values mean tight binding.
B1 came in with a binding signal of 0.774 enrichment R. The same measure for B2: 1.68 enrichment R; for B3: 1.21 enrichment R.

In turn, B4 came in with a binding signal of 1.13 enrichment R.

Turning to B5, the binding signal is 0.583 enrichment R. The value for B6 was 1.01 enrichment R; that for B7 was 4.57 enrichment R. The value for B8 was 1.5 enrichment R. The value for B9 was 1.34 enrichment R; that for B10 was 1.85 enrichment R. B11 displayed a binding signal of 3.77 enrichment R. The value for B12 was 0.6 enrichment R; that for B13 was 0.455 enrichment R. On to B14, for which the binding signal amounted to 5.1 enrichment R.
